Test results: PubChem BioAssay (NCI)
Compounds without any hit were thinned out: in the full panel of roughly 83,000, 20% have a hit.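 Method: cells in 96-well plates; compound added at one concentration; 48 h incubation; percent growth measured; values under 10 scored active.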 Values without a mark were called inactive. The source made the active and inactive calls.

What follows are compounds tested on A549/ATCC NSCLC (assay: NCI-60 one-dose screen, 48 h (100 = growth as untreated, 0 = no growth, -100 = all killed)). Details: 10 µM unless noted.
For `Nc1ccc(CCCCc2ccccc2)c(Cl)c1`, the growth was 81.2%.
Compound `Nc1ccc(S(=O)(=O)Nc2ccsc2-c2nc(-c3ccccc3)no2)cc1` has a growth of 42.7%.
For `C=C(CNCCc1ccc(O)cc1)[C@@H]1CC[C@]2(COC3CCCCO3)CC[C@]3(C)[C@H](CC[C@@H]4[C@@]5(C)CCC(NCCO)C(C)(C)[C@@H]5CC[C@]43C)[C@@H]12` (stereo partly drawn), the growth was -88.6% (active).
With `OC(COc1cccc2ccccc12)CN1CCN(c2ccccc2)CC1` (stereo not drawn) the growth was 102%.
For `Cc1[nH]c(-c2nc3ccccc3[nH]2)c(C)c1C(=O)N1CCc2sccc2C1`, the growth was 93%.
With `CC(C)n1nc(C#Cc2cccc(NC(=O)c3cccc(C(F)(F)F)c3)c2)c2c(N)ncnc21` the growth was -14.4% (active).
Work on `Cc1cc(NS(=O)(=O)c2ccccc2)c(OS(=O)(=O)c2ccccc2)cc1C` yielded a growth of 104%.
In the case of `OCCCCc1nccc2c1[nH]c1ccccc12`, the growth is reported as 72.6%.
In the case of `C=C(C)[C@@H]1CC[C@]2(CNCCO)CC[C@]3(C)[C@H](CC[C@@H]4[C@@]5(C)CCC(N)[C@@](C)(CO)[C@@H]5CC[C@]43C)[C@@H]12` (stereo partly drawn), the growth is reported as -33.5% (active).
`OC(c1cccc(OCc2ccccc2)c1)c1nnc(-c2ccccc2)o1` (stereo not drawn) was tested, and the growth was 95.1%.
For `Cl.[Pt].[c-]1ccccc1-c1ccccn1.c1ccc(P(c2ccccc2)C([PH+](c2ccccc2)c2ccccc2)[PH+](c2ccccc2)c2ccccc2)cc1`, the growth was 14.6%.
`COc1cc2c(c(OC)c1OC)C(=O)/C(=C/c1cc(C)c(O)c(C)c1)S2` showed a growth of 44.4%.
Compound `O=C(Nc1ccccn1)[C@H](O)[C@@H](O)C(=O)N1CCOCC1` has a growth of 99.6%.
Compound `CC(C)(C)N1CC(OC(N)=O)C1` has a growth of 71.8%.
`O=C(NC1CCOCC1)c1ccc2c(c1)CN(c1ncc(Cc3cccc(-n4cccn4)c3)s1)CC2` gave a growth of 76%.
Compound `CN1C[C@@H](c2ccc(Cl)cc2)[C@]2(NC(=S)N(c3ccc(F)c(Cl)c3)C2=O)[C@@]12C(=O)NC1C=CC(Cl)=C[C@H]12` (stereo partly drawn) has a growth of 53%.
`CCCN1CCN(c2ccc3nc(-c4ccc5nc(-c6ccc(OCC)c(OCC)c6)[nH]c5c4)[nH]c3c2)CC1` was tested, and the growth was -50.2% (active).
In the case of `NC(=S)c1csc(CCNC(=O)c2ccccc2)n1`, the growth is reported as 90.1%.
In the case of `CCN(CCO)CC(=O)c1cc(Cl)cc(Cl)c1Cl`, the growth is reported as 96.1%.
`C=CC(=O)Nc1cccc(C)c1Nc1cc(-c2cccnc2Cc2c(C)c(OC)cc(OC)c2C)ncn1` was tested, and the growth was 8.38% (active).
Compound `N#Cc1c(NC(=O)c2ccccc2I)sc2c1CCCC2` has a growth of 53.6%.
Work on `C#CC[C@H](N)C(=O)O` yielded a growth of 99% [20 µM].
With `COc1ccc(-n2ncn(CCCCCCn3cnn(-c4ccc(OC)cc4)c3=O)c2=O)cc1` the growth was 96.7%.
`CC(C)OC(=O)OCOP(=O)(OCOC(=O)OC(C)C)C1CCCN(O)C1=O` (stereo not drawn) was tested, and the growth was 22.1%.
For `O=C(/C=C/C12c3ccccc3C(c3ccccc31)C1C(=O)N(c3ccc(Cl)cc3)C(=O)C12)c1ccccn1` (stereo not drawn), the growth was 5.63% (active).
`Cc1ccc(S(=O)(=O)N(CC[C@@H]2C[C@H]2c2cc3ccccc3o2)C(=O)NC2CCCCC2)cc1` gave a growth of 101%.
Work on `COc1cc2c(cc1OC)-c1ccc3cc4c(cc3c1N(CCCN1CCCCC1)C2)OCO4` yielded a growth of 49.5%.
In the case of `COc1cc2cc(Oc3ccc(NC(=O)Nc4cc(C(F)(F)F)cc(C(F)(F)F)c4)cc3)c(C)nc2cc1OCCN1CCCCC1`, the growth is reported as -64.9% (active).
Compound `CCN(CC)CCOC(=O)Nc1ccccc1Cl` has a growth of 98.7%.
For `COc1cc(CNC(=O)/C=C/C=C/c2ccc3c(c2)OCO3)ccc1OCc1cn(-c2ccc(Cl)c(Cl)c2)nn1`, the growth was 2.23% (active).
`N#C/C=C(\c1ccc([N+](=O)[O-])cc1)n1nnc2cc(Cl)c(Cl)cc21` was tested, and the growth was 53.2%.
Work on `CNC(=O)c1c(NC(=O)c2ccc(C(C)(C)C)cc2)sc2c1CCC(=O)C2` yielded a growth of 15.8%.
`CCCCOc1ccc(NC(=O)n2nc(N=NN(C)C)c3ccc(Cl)cc32)cc1` was tested, and the growth was 111%.
For `CC[C@@H](C[C@H](CCO)c1ccccc1)c1cc2ccccc2o1`, the growth was 84.3%.
`N=c1ccn2c(n1)OC1C(O)C(CO)OC12` (stereo not drawn) showed a growth of 16.2%.
Work on `Cc1cc(N2CCCCC2)nc(N(CCNc2ccnc3cc(Cl)ccc23)Cc2ccccn2)n1` yielded a growth of 53.9%.
`CCOc1ccc2nc(-c3cccc(OCC(=O)NC(C)C)c3)nc(Nc3ccc(-c4cn[nH]c4)cc3)c2c1` was tested, and the growth was -34.9% (active).
`C=C1C(=O)O[C@H]2[C@H]1CC/C(Cn1cc(CNCCc3c[nH]c4ccc(Cl)cc34)nn1)=C\CC[C@@]1(C)O[C@@H]21` was tested, and the growth was 84.1%.
`CS(=O)(=O)c1ccc(-c2nc3cc(Cl)ccc3n2CC(=O)N/N=C/c2ccc(Cl)cc2)cc1` showed a growth of 68.5%.

The compounds below were run on 786-0 renal in the same assay as above. Details: 10 µM unless noted.
With `Nc1ccc(CCCCc2ccccc2)c(Cl)c1` the growth was 88.9%.
With `Nc1ccc(S(=O)(=O)Nc2ccsc2-c2nc(-c3ccccc3)no2)cc1` the growth was 86%.
For `C=C(CNCCc1ccc(O)cc1)[C@@H]1CC[C@]2(COC3CCCCO3)CC[C@]3(C)[C@H](CC[C@@H]4[C@@]5(C)CCC(NCCO)C(C)(C)[C@@H]5CC[C@]43C)[C@@H]12` (stereo partly drawn), the growth was -90.2% (active).
`OC(COc1cccc2ccccc12)CN1CCN(c2ccccc2)CC1` (stereo not drawn) gave a growth of 94.2%.
For `Cc1[nH]c(-c2nc3ccccc3[nH]2)c(C)c1C(=O)N1CCc2sccc2C1`, the growth was 99.7%.
For `CC(C)n1nc(C#Cc2cccc(NC(=O)c3cccc(C(F)(F)F)c3)c2)c2c(N)ncnc21`, the growth was -20.9% (active).
`Cc1cc(NS(=O)(=O)c2ccccc2)c(OS(=O)(=O)c2ccccc2)cc1C` was tested, and the growth was 112%.
With `OCCCCc1nccc2c1[nH]c1ccccc12` the growth was 102%.
In the case of `C=C(C)[C@@H]1CC[C@]2(CNCCO)CC[C@]3(C)[C@H](CC[C@@H]4[C@@]5(C)CCC(N)[C@@](C)(CO)[C@@H]5CC[C@]43C)[C@@H]12` (stereo partly drawn), the growth is reported as -58.1% (active).
`OC(c1cccc(OCc2ccccc2)c1)c1nnc(-c2ccccc2)o1` (stereo not drawn) gave a growth of 100%.
`Cl.[Pt].[c-]1ccccc1-c1ccccn1.c1ccc(P(c2ccccc2)C([PH+](c2ccccc2)c2ccccc2)[PH+](c2ccccc2)c2ccccc2)cc1` gave a growth of 22.8%.
In the case of `COc1cc2c(c(OC)c1OC)C(=O)/C(=C/c1cc(C)c(O)c(C)c1)S2`, the growth is reported as 42.6%.
`O=C(Nc1ccccn1)[C@H](O)[C@@H](O)C(=O)N1CCOCC1` showed a growth of 107%.
In the case of `CC(C)(C)N1CC(OC(N)=O)C1`, the growth is reported as 96.4%.
Work on `O=C(NC1CCOCC1)c1ccc2c(c1)CN(c1ncc(Cc3cccc(-n4cccn4)c3)s1)CC2` yielded a growth of 68.7%.
With `CN1C[C@@H](c2ccc(Cl)cc2)[C@]2(NC(=S)N(c3ccc(F)c(Cl)c3)C2=O)[C@@]12C(=O)NC1C=CC(Cl)=C[C@H]12` (stereo partly drawn) the growth was -68% (active).
In the case of `CCCN1CCN(c2ccc3nc(-c4ccc5nc(-c6ccc(OCC)c(OCC)c6)[nH]c5c4)[nH]c3c2)CC1`, the growth is reported as -89% (active).
`NC(=S)c1csc(CCNC(=O)c2ccccc2)n1` showed a growth of 98.2%.
With `CCN(CCO)CC(=O)c1cc(Cl)cc(Cl)c1Cl` the growth was 98.1%.
`C=CC(=O)Nc1cccc(C)c1Nc1cc(-c2cccnc2Cc2c(C)c(OC)cc(OC)c2C)ncn1` was tested, and the growth was 16%.
In the case of `N#Cc1c(NC(=O)c2ccccc2I)sc2c1CCCC2`, the growth is reported as 52.2%.
`C#CC[C@H](N)C(=O)O` showed a growth of 98.1% [20 µM].
With `COc1ccc(-n2ncn(CCCCCCn3cnn(-c4ccc(OC)cc4)c3=O)c2=O)cc1` the growth was 96.7%.
`CC(C)OC(=O)OCOP(=O)(OCOC(=O)OC(C)C)C1CCCN(O)C1=O` (stereo not drawn) gave a growth of 17.6%.
With `O=C(/C=C/C12c3ccccc3C(c3ccccc31)C1C(=O)N(c3ccc(Cl)cc3)C(=O)C12)c1ccccn1` (stereo not drawn) the growth was -60.7% (active).
`Cc1ccc(S(=O)(=O)N(CC[C@@H]2C[C@H]2c2cc3ccccc3o2)C(=O)NC2CCCCC2)cc1` was tested, and the growth was 95.4%.
With `COc1cc2c(cc1OC)-c1ccc3cc4c(cc3c1N(CCCN1CCCCC1)C2)OCO4` the growth was 40.1%.
In the case of `COc1cc2cc(Oc3ccc(NC(=O)Nc4cc(C(F)(F)F)cc(C(F)(F)F)c4)cc3)c(C)nc2cc1OCCN1CCCCC1`, the growth is reported as -83.6% (active).
In the case of `CCN(CC)CCOC(=O)Nc1ccccc1Cl`, the growth is reported as 92.1%.
In the case of `COc1cc(CNC(=O)/C=C/C=C/c2ccc3c(c2)OCO3)ccc1OCc1cn(-c2ccc(Cl)c(Cl)c2)nn1`, the growth is reported as -40.6% (active).
In the case of `N#C/C=C(\c1ccc([N+](=O)[O-])cc1)n1nnc2cc(Cl)c(Cl)cc21`, the growth is reported as -26.7% (active).
With `CNC(=O)c1c(NC(=O)c2ccc(C(C)(C)C)cc2)sc2c1CCC(=O)C2` the growth was 29.3%.
`CCCCOc1ccc(NC(=O)n2nc(N=NN(C)C)c3ccc(Cl)cc32)cc1` was tested, and the growth was 109%.
Compound `CC[C@@H](C[C@H](CCO)c1ccccc1)c1cc2ccccc2o1` has a growth of 91%.
`N=c1ccn2c(n1)OC1C(O)C(CO)OC12` (stereo not drawn) showed a growth of 15%.
For `Cc1cc(N2CCCCC2)nc(N(CCNc2ccnc3cc(Cl)ccc23)Cc2ccccn2)n1`, the growth was 45.3%.
With `CCOc1ccc2nc(-c3cccc(OCC(=O)NC(C)C)c3)nc(Nc3ccc(-c4cn[nH]c4)cc3)c2c1` the growth was -12.5% (active).
`C=C1C(=O)O[C@H]2[C@H]1CC/C(Cn1cc(CNCCc3c[nH]c4ccc(Cl)cc34)nn1)=C\CC[C@@]1(C)O[C@@H]21` gave a growth of 67.4%.
`CS(=O)(=O)c1ccc(-c2nc3cc(Cl)ccc3n2CC(=O)N/N=C/c2ccc(Cl)cc2)cc1` gave a growth of 16.1%.
